Measurements as given in PubChem BioAssay (EPA / NIEHS).
Results filed as inconclusive are left out. Activity calls are given as the source filed them. How the source made its calls, unless noted: active means hit-call score of the fitted dose curve at least 0.9, where 1 is the maximum; inactive means score below 0.9.

Tests used:
[1] = CCTE_Shafer_MEA_dev_firing_rate_mean: CCTE's Neural Network Formation Assay for Mean Firing Rate, Shafer Lab (AID 2284031)
How it was run: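 Extracellular spike frequency, AUC over DIV 5–12 recordings, in rat cortical neuron MEA cultures dosed from plating; loss direction vs DMSO.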

[2] = CCTE_Shafer_MEA_dev_active_electrodes_number: CCTE's Neural Network Formation Assay for Number of Active Electrodes, Shafer Lab (AID 2284040; active means hit-call score of the fitted dose curve at least 0.9, where 1 is the maximum;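 further: potency for loss of active electrodes versus DMSO so lower counts are hits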)
How it was run: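 Developing rat cortical networks on MEAs, exposed DIV 0–12. Value is the AUC of active-electrode counts (≥5 spikes/min) from days 5, 7, 9, 12, relative to DMSO.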

[3] = CCTE_Shafer_MEA_dev_burst_rate: CCTE's Neural Network Formation Assay for Burst Rate, Shafer Lab (AID 2284042)
How it was run: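 Rat primary cortical cultures on PEI/laminin MEA; compound from plating, re-dosed at DIV 5, 9 media change. Single-electrode bursts/recording length, well mean of active electrodes; AUC over DIV 5–12 recordings; loss-of-signal vs DMSO.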

[4] = CCTE_Shafer_MEA_dev_bursting_electrodes_number: CCTE's Neural Network Formation Assay for Number of Bursting Electrodes, Shafer Lab (AID 2284043; active means hit-call score of the fitted dose curve at least 0.9, where 1 is the maximum)
How it was run: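 Number of electrodes reaching ≥1 burst every 2 min was recorded at DIV 5, 7, 9 and 12 and collapsed as trapezoidal area under the curve. Cultures were rat cortical neurons on MEA plates, dosed continuously from plating with medium and treatment refreshed on DIV 5 and 9.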

[5] = CCTE_Shafer_MEA_dev_burst_duration_mean: CCTE's Neural Network Formation Assay for Mean Burst Duration, Shafer Lab (AID 2284045)
How it was run: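 Mean single-electrode burst duration (first to last spike), averaged over bursting electrodes per well, then integrated as area-under-curve across recordings at days 5, 7, 9 and 12. Rat cortical cultures on MEAs, compound present from plating, refreshed at feeds.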

[6] = CCTE_Shafer_MEA_dev_inter_network_spike_interval_mean: CCTE's Neural Network Formation Assay for Mean Inter-network Spike Interval, Shafer Lab (AID 2284047)
How it was run: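 Primary rat cortical neurons on PEI-coated 48-well MEAs (16 electrodes/well) were exposed from plating day 0 to DIV 12, with dosing renewed at DIV 5 and 9. Recordings at DIV 5, 7, 9, 12 were collapsed by trapezoidal AUC, loss-of-signal fit vs DMSO.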

[7] = CCTE_Shafer_MEA_dev_network_spike_number: CCTE's Neural Network Formation Assay for Number of Network Spikes, Shafer Lab (AID 2284048);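 further: synchronized bursts across electrodes counted on days 5 7 9 12 and integrated as AUC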
How it was run: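 Number of network spikes (coordinated firing across electrodes) recorded on days 5, 7, 9 and 12 and summarised as area under the curve. Rat cortical cultures on MEA, continuous compound exposure with full medium/treatment exchange at DIV 5 and 9.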

[8] = CCTE_Shafer_MEA_dev_network_spike_peak: CCTE's Neural Network Formation Assay for Mean Number of Electrodes in Network Spike, Shafer Lab (AID 2284049)
How it was run: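 Rat cortical primary culture, 1.5 x 10^5 cells/well, 48-well MEA (16 electrodes/well). Dosing day 0 through DIV 12, full media/compound exchange DIV 5, 9. AxIS adaptive spike detection; AUC over days 5/7/9/12; loss-of-signal vs DMSO.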

[9] = CCTE_Shafer_MEA_dev_spike_duration_mean: CCTE's Neural Network Formation Assay for Mean Spike Duration, Shafer Lab (AID 2284051);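 further: mean network spike duration pooled as area under curve over DIV 5 to 12 recordings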
How it was run: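 Rat cortical primary cultures, 48-well MEA (16 electrodes/well); compound from plating, renewed DIV 5, 9. Network spike duration (AxIS adaptive detector) recorded DIV 5/7/9/12, combined as trapezoidal AUC; loss direction vs DMSO.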

[10] = CCTE_Shafer_MEA_dev_network_spike_duration_std: CCTE's Neural Network Formation Assay for Standard Deviation of Network Spike Duration, Shafer Lab (AID 2284052);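 further: hits are decreases in network spike duration SD versus DMSO vehicle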
How it was run: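 Rat cortical cultures, 1.5 x 10^5 cells/well, exposed continuously from plating to DIV 12 with media/compound renewal at DIV 5, 9. Spontaneous activity recorded DIV 5/7/9/12, AxIS adaptive spike detector; AUC across days; negative direction vs DMSO.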

[11] = CCTE_Shafer_MEA_dev_per_network_spike_spike_number_mean: CCTE's Neural Network Formation Assay for Mean Number of Spikes in a Network Spike, Shafer Lab (AID 2284053)
How it was run: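 Rat cortical primary cultures on 48-well MEA; compound from day 0, re-dosed with full media change DIV 5, 9. Recorded DIV 5, 7, 9, 12; spikes in 0.05 s window at network-spike peak ÷ total network spikes; AUC; loss vs DMSO.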

[12] = CCTE_Shafer_MEA_dev_per_network_spike_spike_percent: CCTE's Neural Network Formation Assay for Percent of Spikes in a Network Spike, Shafer Lab (AID 2284054)
How it was run: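 Metric: fraction of spikes falling in a 0.05 s window at network-spike peaks. Recordings were made on days 5, 7, 9 and 12 and collapsed by trapezoidal AUC. Cultures were rat cortical neurons on MEA plates, dosed continuously from plating, re-dosed at media changes.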

[13] = CCTE_Shafer_MEA_dev_LDH: CCTE's Lactate Dehydrogenase Assay for Cytotoxicity in the Neural Network Formation Assay, Shafer Lab (AID 2284068; active means hit-call score of the fitted dose curve at least 0.9, where 1 is the maximum;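 further: exposure for twelve days from plating with re-dosing on DIV 5 and 9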)
How it was run: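 Rat cortical primary neurons, MEA culture; dosing day 0–12, full medium plus compound exchange DIV 5, 9. Read-out: LDH enzyme activity, spectrophotometric. DMSO = negative control/baseline; signal loss → cytotoxicity.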

[14] = CCTE_Shafer_MEA_dev_AB: CCTE's Alamar Blue Assay for Cytotoxicity in the Neural Network Formation Assay, Shafer Lab (AID 2284083; active means hit-call score of the fitted dose curve at least 0.9, where 1 is the maximum;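 further: resazurin reduction fluorescence as viability of cultured neurons; twelve days of exposure from plating with re-dosing on DIV 5 and 9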)
How it was run: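 Rat cortical primary cultures, 1.5 x 10^5 cells/well on MEA; continuous compound exposure over 12 days of network development, re-dosed with full medium change DIV 5 and 9. Alamar Blue fluorescence; loss of signal = cytotoxicity vs DMSO baseline.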

[15] = CCTE_Shafer_MEA_dev_mutual_information_norm: CCTE's Neural Network Formation Assay for Mutual Information Normalization, Shafer Lab (AID 2284091)
How it was run: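 Shared information across electrodes, tracked on days 5, 7, 9 and 12 of network development and collapsed as trapezoidal area under the curve. Rat cortical cultures were treated continuously from plating, with treatment renewed at feeds on DIV 5 and 9; DMSO baseline, negative-direction fit.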

[16] = CCTE_Shafer_MEA_dev_correlation_coefficient_mean: CCTE's Neural Network Formation Assay for Mean Correlation Coefficient, Shafer Lab (AID 2284093)
How it was run: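 Rat cortical cultures, 1.5 x 10^5 cells/well, dosed from day 0 for 12 days. Spontaneous spikes recorded DIV 5/7/9/12; electrode-pair correlation coefficients averaged, AUC taken. Fit in loss direction vs DMSO.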

[17] = UKN2_HCS_IMR90_neural_migration: University of Konstanz (UKN) Leist Lab Neural Crest Cell Migration Assay in human induced IMR90 Pluripotent Stem Cells (UKN2) (AID 2284204); details: actives raise or lower the signal
How it was run: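 High-content imaging of calcein-AM and Hoechst stained cells quantifies migration into a stopper-defined gap after 24 h compound exposure. Neural crest cells from IMR90 iPSC migrated 24 h in EGF/FGF N2-S medium before dosing; DMSO baseline.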

[18] = IUF_NPC1b_proliferation_BrdU_72hr: Leibniz Research Institute for Environmental Medicine (IUF) 72-hour Neural Progenitor Cell Bromodeoxyuridine (BrdU) Proliferation Assay (NPC1b) (AID 2284207)
How it was run: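 Human fetal cortex-derived (GW 16-19) neural progenitor spheres, 0.25-0.35 mm, one per well in EGF/FGF proliferation medium, exposed to compound for 72 h at 37C, pH 7.2-7.6. BrdU incorporation over the final 16 h read by luminescence ELISA, relative to DMSO.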

[19] = IUF_NPC1a_proliferation_area_72hr: Leibniz Research Institute for Environmental Medicine (IUF) 72-hour Neural Progenitor Cell Proliferation Area Assay (NPC1a) (AID 2284208)
How it was run: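 Single 0.25–0.35 mm human fetal neural progenitor spheres in proliferation medium with EGF and FGF, exposed 72 h from plating without renewal at 37C, pH 7.2-7.6. Sphere area growth measured by automated phase-contrast imaging, relative to DMSO.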

[20] = IUF_NPC1_viability_72hr: Viability Assessment at 72 hours in the Leibniz Research Institute for Environmental Medicine (IUF) Neural Progenitor Cell Proliferation Assay (NPC1) (AID 2284209)
How it was run: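 Three-day continuous exposure of human neural progenitor spheres under EGF/FGF-driven proliferation; cell viability scored by alamar blue signal versus DMSO.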

[21] = CCTE_Mundy_HCI_Cortical_Synap_Neur_Matur_NeuriteSpotCountPerNeuriteLength: CCTE's Synaptogenesis and Neurite Maturation Assay in rat cortical cells for Neurite Spot Count per Neurite Length, Mundy Lab (AID 2284210)
How it was run: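 Synaptophysin spots per unit neurite length, measured by automated imaging of MAP2/synaptophysin/Hoechst-stained neurons. Cultures from rat cortex received chemical at DIV 7 with media change through DIV 12; glial growth arrested by AraC at DIV 5; DMSO baseline.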

[22] = CCTE_Mundy_HCI_Cortical_Synap_Neur_Matur_BPCount: CCTE's Synaptogenesis and Neurite Maturation Assay in rat cortical cells for Branch Point Count, Mundy Lab (AID 2284211)
How it was run: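 In this multiplexed morphology assay, cortical cells from rat receive chemicals at DIV 7 and are fixed at DIV 12, then immunostained and imaged; branch points are counted, with DMSO as baseline.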

[23] = CCTE_Mundy_HCI_Cortical_NOG_NeuriteCount: CCTE's Neurite Outgrowth Assay in rat cortical cells for Neurite Count, Mundy Lab (AID 2284212);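 further: cells fixed about two days after chemical exposure began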
How it was run: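 Rat cortical primary cells; compound added 2 h post-plating, 1/10 dilution of working solution. Anti-betaIII-tubulin/AF488 ICC; ArrayScan neurite count vs DMSO.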

Measured: AC50

CCOP(=O)(Oc1cnc(C(C)(C)C)nc1)OC(C)C (stereo not drawn)
active: [2] 29.2 µM | [13] 11.4 µM | [14] 11.7 µM | [18] 2.63 µM
inactive: [1] | [3] | [4] | [5] | [6] | [7] | [8] | [9] | [10] | [11] | [12] | [15] | [16] | [17] | [19] | [20] | [21] | [22] | [23]
